# Reference: PubChem BioAssay AID1346428 (National Center for Advancing Translational Sciences (NCATS), 2018)
# Where “and” joins values, the source holds several entries; their conditions need not be identical. Equal entries are not always repeated. Screen size: about 48,000 compounds; about 1,200 (2.5%) were called active. Inconclusive results (about 2%) are left out.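 How the source made its calls: active means activation of at least 60% and not above a set upper limit (about 1 call in 100 departs from these limits); inconclusive means activation of 40% to 60%, or above that upper limit; inactive means activation under 40%.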 For the sample, actives were picked, then their nearest neighbours and some compounds at random. The source holds several records for some structures; these can differ, active in one and inactive in another.
# Molecular target: Probable G-protein coupled receptor 32 (Homo sapiens) (UniProt O75388)
# Sequence (O75388 whole entry, looked up): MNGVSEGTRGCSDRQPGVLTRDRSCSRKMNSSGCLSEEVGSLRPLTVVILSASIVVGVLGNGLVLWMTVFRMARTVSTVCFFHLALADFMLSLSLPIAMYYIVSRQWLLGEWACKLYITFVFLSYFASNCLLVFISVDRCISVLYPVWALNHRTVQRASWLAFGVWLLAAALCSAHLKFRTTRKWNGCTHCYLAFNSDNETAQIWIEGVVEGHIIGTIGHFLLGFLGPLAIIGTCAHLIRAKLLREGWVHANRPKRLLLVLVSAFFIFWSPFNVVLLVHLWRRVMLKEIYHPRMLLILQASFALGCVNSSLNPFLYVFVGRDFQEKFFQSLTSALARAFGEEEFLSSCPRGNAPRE
# Experiment: qHTS for Agonists of Human Resolvin D1 Receptor DRV1
# Settings: CHO-K1 GPR32 beta-arrestin PathHunter luminescence, 90 min; at 76.9 µM; stronger effect = higher value; zero percent set by DMSO-only wells
# Procedure, shortened: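 Using DMSO wells as EC0, agonist-induced signal was taken as chemiluminescence from beta-Gal reconstituted upon beta-arrestin recruitment to GPR32 in CHO-K1 cells after 90 min compound treatment.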
row,SMILES,activation
1,CC1CCCN(Cc2c(O)ccc3c(=O)c(Oc4ccc(C(C)(C)C)cc4)c(C(F)(F)F)oc23)C1 (configuration not stated),64.7% (active)
2,O=C(c1cnn(-c2ccc(F)cc2)c1-n1cccc1)N1CCN(c2ccc(F)cc2)CC1,19% (inactive)
3,CSc1ccc(CCNC(=O)c2ccc3c(c2)nc2n3CCOC2)cc1,-8.85% (inactive)
4,CC(Nc1ccc(-c2nc(-c3ccco3)no2)cc1[N+](=O)[O-])c1ccccc1 (configuration not stated),-14.5% (inactive)
5,Cc1ccc(-c2cnc(NCc3ccc(C(C)C)cc3)n2C)cc1,-44.5% (inactive)
6,COc1cc(CNCCSc2nnnn2C)ccc1OCc1ccc(Cl)cc1Cl,60% (active)
7,CCC(=O)N1CCc2cc(S(=O)(=O)NC(C(=O)NCCc3ccc(C)cc3)C(C)C)ccc21 (configuration not stated),-8.05% (inactive)
8,O=C(CN1c2ccccc2S(=O)(=O)c2ccccc21)Nc1cccc(C(F)(F)F)c1,1.8% (inactive)
9,COc1cccc(CNC(=O)CN2C(=O)CCc3cc(S(=O)(=O)N4CCOCC4)ccc32)c1,0% (inactive)
10,COc1ccc(CNC(=O)CCc2c(C)nn(-c3ccc(N4CCCC4)nn3)c2C)cc1,-8.15% (inactive)
11,CCc1ccc(NC(=O)Cn2c(=O)n(CCC(=O)NCc3ccc4c(c3)OCO4)c(=O)c3ccccc32)cc1,-4.89% (inactive)
12,O=C(NC1CC(=O)N(c2ccc(F)cc2)C1)C1CCCCC1 (configuration not stated),-2.56% (inactive)
13,CC(=O)c1ccc(S(=O)(=O)N2CCC(Oc3ccc(-n4cnnn4)cc3)CC2)cc1,-8.41% (inactive)
14,Cc1ccc(NC(=O)c2nc(S(=O)(=O)Cc3cccc(C)c3)ncc2Cl)cc1,-21.8% (inactive)
15,COCCCNC(=O)C1CCC(CNS(=O)(=O)c2ccc(OC)cc2)CC1 (configuration not stated),-7.55% (inactive)
16,CCOC(=O)N1CCc2c(sc3c2c(=O)n(-c2ccc(CC)cc2)c(=O)n3C)C1,-6.72% (inactive)
17,CCc1nc2c(cnn2-c2ccc(C)cc2)c(=O)n1-c1ccc(C)cc1,-4.43% (inactive)
18,CCOC(=O)c1ccc(N2C(=O)c3n[nH]c(C)c3C2c2ccc(O)c(OC)c2)cc1 (configuration not stated),21.2% (inactive)
19,O=C(Nc1ccc(O)c(-c2nc3ccccc3o2)c1)c1ccc(-c2cccc(Cl)c2)o1,10.7% (inactive)

row,SMILES,activation
1,CCN(CCCNC(=O)c1cc2cc3cc(OC)ccc3nc2s1)c1ccccc1,-15.5% (inactive)
2,C=Cc1ccc(Cn2c(C(=O)OC)cc3sc(C)cc32)cc1,-21.6% (inactive)
3,COc1ccc(-c2c(C)c3ccc(O)c(CN4CCCC4)c3oc2=O)cc1OC,-5.21% (inactive)
4,COc1ccc(-n2ccnc(NCCc3ccc(Cl)cc3)c2=O)cc1OC,105% (active)
5,COc1cc(OC)cc(C(=O)Nc2ccc3nc(Nc4cccc(C(F)(F)F)c4)cc(C)c3c2)c1,-9.34% (inactive)
6,Cc1cccc(CNS(=O)(=O)c2ccc(-c3cnc(C4CC4)o3)cc2)c1,-14.5% (inactive)
7,Cc1ccsc1CN(C(=O)c1oc2ccc(Br)cc2c1C)C1CCS(=O)(=O)C1 (configuration not stated),-26.5% (inactive)
8,COC(=O)c1ccc(NC(=O)CCc2c(C)nc3c(c(C)nn3-c3ccc(C)cc3)c2C)cc1,-18.2% (inactive)
9,COc1ccc(-c2cc(C(=O)NCc3cc(OC)c(OC)c(OC)c3)[nH]n2)cc1,-1.24% (inactive)
10,COc1cccc(CNC(=O)c2cc(=O)[nH]c3ccc(S(=O)(=O)N4CCCCC4)cc23)c1,-3.54% (inactive)
11,Cc1oc2ccc(O)c(CN3CCC(C)CC3)c2c1C(=O)Nc1ccccc1,17.2% (inactive)
12,CC(C)(C)c1ccc(S(=O)(=O)N2CCN(C(=O)c3cc(-c4ccc(Br)cc4)n[nH]3)CC2)cc1,-6.87% (inactive)
13,CC(C)Cn1c(=O)c2ccccc2n2c(-c3cccc(Cl)c3)nnc12,-0.202% (inactive)
14,Cc1ccccc1C(=O)N(Cc1ccc(N(C)C)cc1)CC1CCCO1 (configuration not stated),-21.9% (inactive)
15,CC(C)Oc1ccc(NC(=O)c2cc3ccccc3o2)cc1,63.5% (active)
16,Oc1c(C(c2ccccc2Cl)N2CCOCC2)sc2nc(-c3ccco3)nn12 (configuration not stated),-11.9% (inactive)
17,CC(C)c1ccc(S(=O)(=O)Nc2ccc(O)c(Sc3nc4ccccc4s3)c2)cc1,70.6% (active)
18,COc1cc(CNCCSc2nnnn2C)ccc1OCc1c(F)cccc1Cl,14.1% (inactive)
19,Cc1nnc(SCc2cc(=O)c3cc(F)ccc3[nH]2)n1C,-15.5% (inactive)

row,SMILES,activation
1,COc1ccc(OC)c(NC(=O)CSc2nc3ccccc3nc2N2CCCCC2)c1,-20.5% (inactive)
2,Cc1ccc(/C=C(\C#N)C(=O)Nc2cc(C)ccc2C)cc1,98.1% (active)
3,COc1ccc(NC(=O)Cn2c(=O)cc(C)c3c(C)nn(-c4cccc(Cl)c4C)c32)cc1OC,-11.5% (inactive)
4,COc1ccc(C(=O)Nc2ccc(-n3nncc3-c3ccccc3)cc2)cc1OC,-15.2% (inactive)
5,Cn1c(C(=O)Nc2cccc(C(F)(F)F)c2)cc2c(=O)n3ccccc3nc21,4.29% (inactive)
6,CC(C)(C)c1ccc(S(=O)(=O)Nc2ccc(O)c(Sc3nc4ccccc4s3)c2)cc1,2.42% (inactive)
7,CCn1cc(CCC(=O)NCc2ccc(F)cc2)c2ccccc21,-18.2% (inactive)
8,CCC(C)c1ccc2oc(-c3ccc(NC(=O)c4cc5ccccc5o4)cc3)nc2c1 (configuration not stated),-0.177% (inactive)
9,CN(CC(=O)Nc1cccc(C(F)(F)F)c1)S(=O)(=O)c1cccs1,67.5% (active)
10,CCn1cc(C(=O)N2CCN(c3cc(Cl)ccc3C)CC2)c(=O)c2cc(S(=O)(=O)N3CCCC3)ccc21,-4.63% (inactive)
11,Cc1cccc(Nc2cc(C)nc(-n3nc(C)cc3C)n2)c1,-20.8% (inactive)
12,CCn1cc(C(=O)NCc2ccccc2)c(=O)c2cc(S(=O)(=O)N3CCCCC3)ccc21,0.542% (inactive)
13,CCC(=O)N1CCc2cc(S(=O)(=O)NC(CC(C)C)C(=O)NCCc3cccc(C)c3)ccc21 (configuration not stated),64.6% (active)
14,Cc1cc2nc(NC(=O)c3ccc(S(=O)(=O)N4CCOCC4)cc3)sc2cc1C,-4.68% (inactive)
15,CCOc1cc(C2c3c(-c4ccc(Br)cc4)n[nH]c3C(=O)N2c2ccc(Cl)cc2)ccc1O (configuration not stated),85.1% (active)
16,Cc1nc2ccc(S(=O)(=O)NC(C(=O)NCc3ccccc3Cl)C(C)C)cc2s1 (configuration not stated),7.27% (inactive)
17,O=C(NCCc1ccccc1)c1ccc2c(c1)N(Cc1ccccc1)C(=O)c1ccccc1S2(=O)=O,92.4% (active)
18,COc1ccc(N2C(=O)NC(NS(=O)(=O)c3ccc(Cl)cc3)(C(F)(F)F)C2=O)cc1 (configuration not stated),-2.22% (inactive)
19,CCCC(C(=O)OCCN(CC)CC)(c1ccccc1)c1ccccc1,60.2% (active) and -17.3% (inactive)
